cytoskel mod: modifiers of F-actin cytoskeleton organization, primary screen, imaging, HUVEC, phalloidin staining, high-content imaging; HUVEC TNFa F-actin phalloidin imaging; inhibition, % at 2 µM; 91,000 tested, 0.18% active;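 active = inhibition above the batch mean plus 3 SD and confirmed as a hit by visual image inspection, cut at about 30% in these data, passing the limit was not always enough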
CYP2C9 activ: human CYP2C9 activators, primary screen, biochemical, luminescence; Cytochrome P450 2C9 (Homo sapiens), P11712; recombinant CYP2C9, luciferin-H conversion; active compounds read high; factor 1 = untreated enzyme, 0 = blocked; activation factor at 5 µM; 96,000 tested, 1.4% active; AID 1024, 2008;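 active = activation factor of 2 or more for CYP2C9 at a 5 µM dose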;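 note: 0 = sulfaphenazole-blocked wells and 1 = vehicle-only wells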
Target sequence (P11712 whole entry, looked up): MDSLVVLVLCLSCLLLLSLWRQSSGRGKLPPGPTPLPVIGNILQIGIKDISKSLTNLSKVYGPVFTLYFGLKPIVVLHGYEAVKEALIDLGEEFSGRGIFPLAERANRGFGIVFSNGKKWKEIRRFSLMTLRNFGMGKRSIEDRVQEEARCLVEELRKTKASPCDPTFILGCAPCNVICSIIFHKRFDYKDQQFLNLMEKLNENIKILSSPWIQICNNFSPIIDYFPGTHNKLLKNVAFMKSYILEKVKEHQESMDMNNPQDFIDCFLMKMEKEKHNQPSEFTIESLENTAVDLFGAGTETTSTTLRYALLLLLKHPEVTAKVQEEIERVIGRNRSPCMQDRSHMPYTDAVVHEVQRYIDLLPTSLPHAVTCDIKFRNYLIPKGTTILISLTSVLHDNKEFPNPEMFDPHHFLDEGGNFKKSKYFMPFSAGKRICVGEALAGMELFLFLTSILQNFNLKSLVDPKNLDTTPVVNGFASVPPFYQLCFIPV
CYP2C19 act: human CYP2C19 activators, primary screen, biochemical, luminescence. AID 1025, 2008. recombinant CYP2C19, luciferin-H EGE luminescence; active compounds read high; 0 = fully inhibited enzyme, 1 = untreated enzyme. activation factor at 5 µM. 96,000 tested, under 10 active;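 active = activation factor of at least 2 at 5 µM in the primary screen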;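 note: 0 = wells with 2.5 mM tranylcypromine and 1 = vehicle-only wells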
CYP2C19 inh: blockers of cytochrome P450 2C19 activity – biochemical, luminescence, ADME assay, primary screen | AID 778, 2007 | CYP2C19 Supersomes, luciferin-H EGE luminescence, 30 min | inhibition, % at 5 µM | P33261 | 96,000 tested, 21% active;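 active = CYP2C19 inhibition above a set limit at 5 µM in the primary screen, cut at about 50% in these data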;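 note: plate controls were negative control wells for no effect and 2.5 mM tranylcypromine positive control for full effect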
CYP2C9 inh: blockers of cytochrome P450 2C9 activity – biochemical, luminescence, ADME assay, primary screen; CYP2C9 Supersomes, luciferin-H conversion; inhibition, % at 5 µM; 96,000 tested, 20% active; AID 777, 2007;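 active = blocking of liver enzyme CYP2C9 beyond about 50% at 5 µM, limit read from the data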
E-sel TNF inh: E-selectin induction blockers in HUVEC – imaging, immunofluorescence, high content, primary screen; HUVEC TNFa-induced E-selectin immunofluorescence; inhibition, % at 2 µM; 120,000 tested, 0.71% active;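 active = inhibition above the batch mean plus 3 SD, and confirmed as a hit on visual image review, cut at about 43% in these data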;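 note: 0% = TNF-stimulated DMSO wells and 100% = unstimulated control wells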
An asterisk follows results filed as active; · = no result given. This is a sample that favours compounds with a hit; in the whole collection about 22% have one here.

SMILES	cytoskel mod	CYP2C9 activ	CYP2C19 act	CYP2C19 inh	CYP2C9 inh	E-sel TNF inh
COc1ccc(Br)cc1S(=O)(=O)N(CC(=O)N1CCOCC1)c1ccccc1	7	0.3	0.4	56*	68*	1
CC(=O)Nc1ccc(S(=O)(=O)NNC(=O)COc2cc(C)ccc2C(C)C)cc1	4	0.9	0.8	18	10	-14
O=C(CSc1nnc(CN2CCOCC2)n1-c1ccc(Cl)cc1)Nc1ccc2c(c1)OCO2	28	0.8	1	2	18	12
Cn1c(=O)[nH]c(=O)c2c1nc(N1CCOCC1)n2CCSc1ncccn1	-9	·	·	·	·	5
Cc1ccc(-c2noc(CSc3nc(N)cc(N)n3)n2)cc1	35*	0.6	0.8	24	41	·
CCOc1ccccc1NC(=O)N1C2CCCC1CC(NC(=O)C1CC1)C2 (stereo not drawn)	19	·	·	·	·	0
COCCNC(=O)c1ccc2c(=O)n(CCOC)c(=O)[nH]c2c1	-2	1.1	1.2	-18	-7	·
CCOC(=O)CSc1nc2cc(C(=O)NCc3ccco3)ccc2c(=O)n1C1CCCCC1	-20	0.5	0.8	20	51*	-6
COc1ccc2c(c1)CCc1c(C(=O)N3CCCc4ccccc43)noc1-2	-5	0.3	0.1	90*	75*	11
COc1ccc(C(OC(=O)c2cccs2)C(=O)NCC2CCCO2)cc1 (stereo not drawn)	7	0.6	0.4	63*	42	34
COc1ccc(OC)c(S(=O)(=O)N(C)CC(=O)N2CCN(c3cccc(Cl)c3)CC2)c1	-6	0.1	0.2	85*	92*	2
COc1ccccc1OCCn1cc(/C=N/n2cnnc2)c2ccccc21	·	·	·	·	·	11
COc1ccc(CN2CCNC(=O)C2CC(=O)O)c(OC)c1 (stereo not drawn)	-1	0.7	1.1	-11	26	7
O=C(CCCSc1nc2ccccc2s1)Nc1nccs1	5	0.1	0.2	79*	88*	·
CCOC(=O)Cc1csc(N/C(=N/S(=O)(=O)c2ccc(F)cc2F)c2ccccc2)n1	·	·	·	·	·	30
Cc1ccc2nc(SCc3nnc(-c4ccccc4)o3)[nH]c2c1	14	0.5	0.7	30	51*	-5
CCOC(=O)Cn1nnnc1C(C(C)C)N(Cc1cccs1)Cc1cc2cc(C)ccc2[nH]c1=O (stereo not drawn)	·	0.4	0.2	84*	64*	-4
CC(C)N(Cc1nc(-c2ccccc2)no1)C(=O)CN(C)S(=O)(=O)c1ccc(Br)cc1	16	0.4	0.5	52*	58*	2
CCN(CC)S(=O)(=O)c1ccc(Cl)c(C(=O)Oc2cccc(-c3cnc4ccccc4n3)c2)c1	-7	0.5	0.8	17	46	-17
Clc1ccccc1C1=Nn2c(nnc2-c2ccncc2)SC1	-104	0.3	0.4	61*	72*	3
Cc1ccc(S(=O)(=O)N2CCCC(C(=O)NCC(C)C)C2)cc1 (stereo not drawn)	·	·	·	·	·	0
O=C(c1ccc(F)cc1F)N(Cc1ccccn1)Cc1ccco1	22	0.7	0.3	73*	34	12
CCc1ccc2[nH]c(=O)c(C(c3nnnn3CC3CCCO3)N3CCCc4ccccc43)cc2c1 (stereo not drawn)	·	1	1.1	-10	-3	2
Cc1cccc(CN2CCN(c3ccccn3)CC2)c1	0	·	·	·	·	6
O=c1cc(CN2CCc3ccccc32)nc2sccn12	-13	0.3	0.4	57*	67*	1
N#Cc1ccc(CSc2nnc(-c3c[nH]c4ccccc34)n2-c2ccccc2)cc1	·	·	·	·	·	11
CC1CCCC(C)N1CCNC(=O)Nc1ccc(Cl)cc1 (stereo not drawn)	-11	1	0.9	14	1	14
CCCCSC1=C(C#N)C(c2ccccc2C)C(C(=O)OCC)C(=O)N1 (stereo not drawn)	37	0.3	0.4	61*	66*	12

Screens: PubChem, several laboratories
